# D1 antagonist: blocks dopamine activation of the human D1 receptor; P21728; HEK293 TREx D1 cells, calcium flux, dopamine EC80; stronger effect = lower value; 360,000 tested, 3.2% active; activity change, negative = inhibition, % at 10 µM; AID 504652; in the data active means activity change below about -30%; further: on the % scale 0 is the no-effect control and ±100 the full control effect
# Target sequence (P21728 whole entry, looked up): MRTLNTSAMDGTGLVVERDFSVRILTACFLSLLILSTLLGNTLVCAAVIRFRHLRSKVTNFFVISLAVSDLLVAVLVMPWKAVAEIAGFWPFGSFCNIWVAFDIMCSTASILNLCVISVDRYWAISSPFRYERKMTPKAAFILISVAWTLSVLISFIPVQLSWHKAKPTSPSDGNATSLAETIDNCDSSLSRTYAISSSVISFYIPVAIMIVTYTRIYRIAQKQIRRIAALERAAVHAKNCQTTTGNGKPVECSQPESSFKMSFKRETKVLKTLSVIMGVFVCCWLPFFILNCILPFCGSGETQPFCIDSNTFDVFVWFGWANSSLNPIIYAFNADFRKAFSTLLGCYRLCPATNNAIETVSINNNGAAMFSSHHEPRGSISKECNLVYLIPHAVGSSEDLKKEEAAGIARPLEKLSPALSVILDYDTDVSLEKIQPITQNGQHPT
#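 Using tetracycline-induced force-coupled D1 Hek293 cells and a calcium dye, signals were followed for 180 s after compound, then for 180 s after EC80 dopamine, to detect inhibitors.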
# TRHR enhancer: allosterically enhances the human TRH receptor; AID 493056; 360,000 tested, 0.66% active; P34981; TRHR cells, fluo-8 calcium fluorescence, EC20 TRH enhancement; enhancement, % at 2 µM; in the data active means enhancement above about 30%; further: 0% is about no effect
#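 TRHR-expressing cells loaded with fluo-8 calcium dye were read kinetically (ex 480/em 530) during compound addition, then stimulated with an EC20 of TRH (10 nM final). Enhancement of the Gq-mediated intracellular calcium response was scored.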
# TRHR agonist: TRH receptor (human) agonism | P34981 | TRHR cells, calcium flux fluo-8, FDSS agonist mode | activation, % at 2 µM | 360,000 tested, 0.18% active | AID 493084; further: 0% is about no effect
#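 TRHR-expressing cells, plated overnight in medium with 10% serum, were loaded with fluo-8 calcium dye at room temperature. After a 10 s baseline, library compound was pin-added and calcium release was recorded kinetically (ex 480/em 530) as agonist response.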
# GRP78 ERSR act: induces the endoplasmic reticulum stress response in human glioma cells; U87-MG GRP78 promoter luciferase reporter, 16 h; Potency, µM, inactives show at the top dose activation, actives largely listed as activators; 420,000 tested, 0.02% active; active means well fitted activation curve with a large enough effect; further: potency means the concentration at half of the fitted maximal effect; series mostly up to about 76 µM; % of control where 0% means no effect; nearly all actives have a fitted effect of over 35% in size
#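 Stably transfected U87-MG human glioma cells carrying a GRP78-based luminescent sensor were seeded at 1000 cells/well, pin-dosed with compounds and incubated 16 h. Luciferase reagent was then added, and end-point luminescence was read after 10 min at room temperature.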
# D1 agonist: activates the human D1 dopamine receptor; HEK293 T-REx D1 cells, calcium flux, agonist mode; activation, % at 2 µM; 360,000 tested, 1% active; further: 0% is about no effect
#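 Inducible HEK293 T-REx D1 cells, force-coupled to calcium signalling, were plated at 4000 cells/well with tetracycline and held overnight at 30 C. After no-wash calcium dye loading, compound-evoked calcium rise over 180 s flagged agonists.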
# D1 PAM: potentiators of human D1 dopamine receptor. potentiation, % at 10 µM. 360,000 tested, 0.036% active. AID 504651. HEK293 TREx D1 cells, calcium flux, dopamine EC20 potentiation; in the data active means potentiation above about 30%; further: 0% is about no effect
# * = called active by the depositor; . = no result shown; ! = not confirmed by another sample. Shown are actives, neighbours in structure and some others; about 4% of the full set was active somewhere. Unless noted, no stated cut-off is given here; in the data, active means activation above about 30%; inactive means the rest.
SMILES,D1 antagonist,TRHR enhancer,TRHR agonist,GRP78 ERSR act,D1 agonist,D1 PAM
COc1cc(C(=O)N2CCC(C(=O)Nc3cccc(C(C)=O)c3)CC2)cc(OC)c1OC,0,6,0,-3%,1,-10
CCOc1ccc(C(=O)C(CCC(CN(C)C)C(=O)c2ccc(OCC)cc2)CN(C)C)cc1 (configuration not stated),13,-1,0,-14%,36*,-10
O=C(c1ccccc1)c1sc(N2CCOCC2)nc1-c1ccccc1,17,-4,0,-2%,2,-7
COc1cc(OC)c(NC(=O)c2c(N3CCCC3=O)c3cc(C)ccc3n2C)cc1Cl,-88*,3,0,-1%,-2,-4
COc1ccc2c3n(nc2c1)CCN=C3c1cc(Cl)c(N)c(Cl)c1,-36*,1,0,0%,2,-8
O=C(Nc1cccnc1)c1cc2c(s1)-c1ccccc1OC2,-46*,2,-1,-6%,9,-18
COc1ccc(/C=C(/NC(=O)c2ccco2)C(=O)N2CCCCCC2)cc1OC,29,15,0,-2%,36*,-2
Cc1cccc(N(C(=O)c2nsc(Cl)c2Cl)C(C(=O)NC2CCCC2)c2ccc(O)cc2)c1C (configuration not stated),-40*,-6,0,-3%,6,-8
COCCn1c(SCc2ccccc2F)nc2ccccc2c1=O,-6,-3,0,-4%,5,-6
COc1ccc(Cn2c(SCc3ccc(C(=O)NC4CCCCC4)cc3)nc3ccncc32)cc1,-8,-3,0,-1%,12,-4
CC(C)c1onc(C(=O)N2C(C)CCCC2C)c1[N+](=O)[O-] (configuration not stated),12,-3,0,-3%,3,-2
CCOC(=O)/C=c1\s/c(=C\c2ccc3cc(OC)ccc3c2)c(=O)n1CC(=O)NCc1ccc2c(c1)OCO2,-19,-2,2,-5%,3,-9
O=C(COc1ccc(Cl)cc1)OCC(=O)c1ccc[nH]1,-11,11,-1,-5%,-1,-10
CN1CCN(c2ccc(NC(=O)COc3ccc4ccccc4c3)cc2)CC1,-39*,3,1,-2%,16,-3
Cc1cccc(-n2ncc3c(NC(C)C)ncnc32)c1,-5,1,0,-7%,0,-10
CC(C)Cc1csc(NC(=O)c2ccc(Cl)cc2)c1C(=O)O,-31*,-7,0,4%,17,-4
CN(CC(=O)NC(=O)NC1CCCCC1)c1ccccc1,11,22,1,-2%,4,-3
C(=C\c1ccco1)/C1=NN(c2ccccc2)C(c2ccco2)C1 (configuration not stated),7,-2,10,3%,45*,-8
O=C1C2C(C(=O)N1/N=C/c1cc([N+](=O)[O-])c(O)cc1O)C1C=CC2C12CC2 (configuration not stated),-4,3,-2,-4%,1,-1
C[C@@H]([C@H](O)c1ccc(O)cc1)N1CCC(Cc2ccccc2)CC1,.,.,.,-5%,.,.
CCOc1ccccc1N/C(=C(/C(Cl)=C(Cl)Cl)[N+](=O)[O-])n1cncn1,-39*,-2,0,2%,1,-11
O=C(COc1ccc2ccccc2c1)Nc1ccc(Cc2ccncc2)cc1,-34*,-6,4,-3%,27,-8
Cc1cc(NC(=O)CSCC(=O)Nc2ccccc2Oc2ccccc2)no1,-37*,-3,-1,-5%,3,2
CCN1C(=O)C(CC(=O)Nc2ccc(OC)cc2)N(Cc2ccc(OC)c(OC)c2)C1=S (configuration not stated),6,1,0,-4%,1,2
Cc1sc2ncn(CC(=O)NCCCC(=O)N3CCN(Cc4ccc5c(c4)OCO5)CC3)c(=O)c2c1C,0,31*,0,-5%,0,-12
SMILES,D1 antagonist,TRHR enhancer,TRHR agonist,GRP78 ERSR act,D1 agonist,D1 PAM
Nc1ccn(CCCNCC(c2ccccc2)c2ccccc2)c(=O)n1,.,.,.,-2%,.,.
Cc1cccc(CSCc2ccc(C(=O)NCCc3ccccc3)o2)c1,-79*,-7,0,1%,11,-2
C#CCOCCOCCOCCNc1nc(N2CCN(C(=O)CCCCCCCCCCNC(=O)[C@H](CCCCN)n3cc(C)nn3)CC2)nc(N2CCN(C(=O)CCCCCCCCCCNC(=O)[C@H](CCCCN)n3cc(CCCC(=O)O)nn3)CC2)n1,14,7,0,-6%,30*,-3
CCCN(CC1CC1)C(=O)COC(=O)c1ccc(CNS(=O)(=O)c2ccc(F)c(Cl)c2)cc1,-20,-2,2,-3%,10,-10
Cc1cc(=O)n2nc(N3CCCC(C(=O)Nc4ccc(C)c(C)c4)C3)sc2n1 (configuration not stated),-59*,3,-1,-1%,2,-4
c1ccc(Cn2nnc3c(NCCN4CCOCC4)ncnc32)cc1,-31*,17,0,-3%,3,-17
Cc1cc2[nH]c3c(=O)n(Cc4ccccc4F)ncc3c2s1,-72*!,-6,0,.,0,-4
Cn1c(SCC(=O)N2CC(=O)Nc3ccccc32)nc2ccccc2c1=O,-4,-4,0,-3%,1,3
CC(=O)Nc1ccc(S(=O)(=O)NNC(=O)c2cccc(Br)c2)cc1,-3,38*,0,-6%,0,-1
O=C1CCCc2ccccc2N1Cc1ccccc1Cl,-35*,-12,8,-2%,3,-2
CN1[C@@H]2CC[C@H]1CC(OC(=O)c1c[nH]c3ccccc13)C2 (some centres not stated),.,.,.,-2%,.,.
CCn1c(C)cc(/C=C2\SC(=O)N(CC(=O)Nc3ccc(C)c(C)c3)C2=O)c1C,-38*,16,0,-1%,0,-2
O=S1(=O)N[C@H](c2ccccc2)C[C@H](c2ccc(C(F)(F)F)cc2)O1,-7,6,0,-7%,4,-2
COc1ccc2ccccc2c1/C=N/NC(=S)NCCN1CCOCC1,1,4,-2,2%,1,2
COc1ccc(N(C)C(=O)c2cc(S(=O)(=O)N3CCc4ccccc43)cn2C)c(OC)c1,-55*,7,0,.,0,-4
O=C(Nc1cccc(N2C(=O)C=CC2=O)c1)c1cccs1,-24,-1,0,.,10,-12
CCN(CC)C(=O)c1sc(NC(=O)c2c(OC)cccc2OC)c(C#N)c1C,-30*,5,0,1%,0,-3
O=C(NCCc1nc2ccccc2n1Cc1ccccc1F)c1ccc(F)cc1,-36*,-9,0,-3%,10,-4

# Compound activity: PubChem, National Center for Advancing Translational Sciences (NCATS)
